# Screening data: PubChem, National Center for Advancing Translational Sciences (NCATS)
# NPR1 antag – antagonists of human natriuretic peptide receptor Npr1. HEK293 hNpr1 GloSensor cGMP, ANP-stimulated luminescence. hit rate 1.6% among 76,000. AID 1347048. Potency, µM (top dose mostly 46.3 µM), for the others: top-dose activity change, negative = inhibition, actives largely listed as inhibitors; calls by dose curve; note: nearly all actives have a fitted effect of over 60% in size
#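 Compound pre-incubated 30 min at room temperature on GloSensor-loaded HEK293 cells stably carrying hNpr1 and the pGS-40F cGMP biosensor. Stimulation uses hNppA at 0.1 nM final; luminescence is taken at baseline and 20 min post-agonist.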
# FLuc inh – blocks purified firefly luciferase enzyme activity. purified P. pyralis luciferase, luminescence, biochemical. P08659. Potency, µM (titrated, usually from 115 µM), hits mostly inhibitors. hit rate 2.5% among 76,000; note: nearly all actives have a fitted effect of over 65% in size
# Target sequence (P08659 whole entry, looked up): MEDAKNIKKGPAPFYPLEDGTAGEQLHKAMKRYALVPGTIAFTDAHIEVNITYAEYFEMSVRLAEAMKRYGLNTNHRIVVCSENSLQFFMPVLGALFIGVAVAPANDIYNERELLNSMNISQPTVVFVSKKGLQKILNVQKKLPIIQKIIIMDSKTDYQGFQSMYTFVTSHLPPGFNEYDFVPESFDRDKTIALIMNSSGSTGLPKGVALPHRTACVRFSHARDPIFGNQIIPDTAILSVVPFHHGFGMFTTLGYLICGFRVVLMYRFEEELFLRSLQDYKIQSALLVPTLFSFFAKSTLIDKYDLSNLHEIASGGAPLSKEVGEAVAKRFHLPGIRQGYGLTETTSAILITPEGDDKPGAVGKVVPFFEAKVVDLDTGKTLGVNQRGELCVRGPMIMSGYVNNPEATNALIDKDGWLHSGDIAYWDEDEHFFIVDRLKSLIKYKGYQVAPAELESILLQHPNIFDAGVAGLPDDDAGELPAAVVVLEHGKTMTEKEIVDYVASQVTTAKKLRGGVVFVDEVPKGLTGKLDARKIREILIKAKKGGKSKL
#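 Cell-free enzyme assay, 10nM P. pyralis luciferase, luciferin and ATP each at 10uM. Inhibition profiled over a 6-point titration, read as luminescence.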
# NIH3T3 tox – NIH 3T3 cell cytotoxicity | NIH 3T3 viability, CellTiter-Glo ATP luminescence, 48-72 h | Potency, µM (titrated, usually from 96.7 µM), for the others: at the highest dose activity change, negative = cytotoxicity, most hits filed as inhibitors | hit rate 4.3% among 94,000; note: nearly all actives have a fitted effect of over 55% in size
#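 Cells were seeded at 400 per well, treated with pin-transferred compound, and kept 48 or 72 hr at 37 °C before CellTiter-Glo addition and luminescence imaging of cellular ATP.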
# HEK293 tox – cytotoxic compounds in HEK 293 cells. HEK 293 viability, ATP luminescence (CellTiter-Glo), 48-72 h. Potency, µM (series often up to 115 µM), for the others: top-dose activity change, negative = cytotoxicity, actives largely listed as inhibitors. hit rate 6.6% among 94,000. AID 1345083; note: nearly all actives have a fitted effect of over 60% in size
#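 HEK 293 cells seeded at 250 cells/well were exposed to compound for 48 or 72 hr at 37 degree Celsius. Viability taken as ATP content by CellTiter-Glo luminescence.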
# Active calls of the source: *; i = inactive; ? = inconclusive; · = no result given; [ ] = remark or other dose. This is a sample that favours compounds with a hit; in the whole collection about 11% have one here. Unless noted, calls come from the whole dose curve; as a rule, active = well fitted curve in the direction sought with a large enough effect; inconclusive = small, poorly fitted or top-dose-only effect, or another doubt; inactive = no such curve, though single readings can be large; an effect the other way counts as inactive or inconclusive. % is set by controls: 0 for no effect and ±100 for the full control effect; potency is the fitted concentration of half-maximal effect.
SMILES,NPR1 antag,FLuc inh,NIH3T3 tox,HEK293 tox
Cc1ccc(Nc2ccnc(N3CCC(C(=O)NCC4CC4)CC3)n2)cc1,·,·,32µM*,?
CCCN1CC(Oc2ccc(-c3noc(-c4cccnc4)n3)cc2)C1,-25%,i,?,?
CC1(c2ccccc2)N(Cc2ccccc2)C(=O)OC12CCN(C(=O)c1cccc(O)c1)CC2 (stereo unspecified),-5%,i,?,79µM*
O=C(c1nnc(CNc2ccc(OC(F)(F)F)cc2)n1-c1ccccc1)N1CCC[C@@H]1CN1CCCC1,3%,i,?,71µM*
O=C(NCC1CC1)c1ccc2nnc(Cc3ccco3)n2c1,·,·,-32%[138 µM],5%[172 µM]
COc1ccc(-c2ccc(C(=O)N3CCN(Cc4ccccc4)CC3)cc2)nn1,·,·,-30%,?
c1cc(-c2cc(-c3ccncc3)c3cncn3c2)c2[nH]ccc2c1,-24%[70.6 µM],?,40µM*,100µM*
Cc1ccc(CC(=O)N2CCC(Cc3nc(-c4ccccc4)no3)CC2)cc1,?,i,?,?
COc1ccccc1-c1ccc(C(=O)N2CCC(NC(=O)c3ccc(Cl)cc3)CC2)cc1,·,·,-29%,?
CC(C)c1noc(CC2CCN(C(=O)c3ccc4c(c3)OCO4)CC2)n1,-13%,i,?,?
Cc1ccc(-c2cccc(CN3CCCC3C(=O)NCC(F)F)c2)cc1Cl (stereo unspecified),·,·,?,40µM*
COc1cccc(C(CC(=O)NCCc2ccc(OC)c(OC)c2)c2c[nH]c3ccccc23)c1 (stereo unspecified),?,i,?,45µM*
Cc1ccc(C2Cn3nnc(C(=O)N4CCC(C(=O)NC5CCCC5)CC4)c3CO2)cc1 (stereo unspecified),1%,11µM*,i,6%
O=C1NC(=NC2CCCCC2)C2(CCCN(CC3CC3)C2)N1c1cc(F)cc(F)c1 (stereo unspecified),·,·,32µM*,10µM*
Cc1ncsc1CN1CCCN(Cc2ccncc2)C(c2ccccc2)CC(=O)NCC1 (stereo unspecified),-1%,i,?,-3%
CC(C)N1C[C@@H](COc2ccc(-c3ccccc3)cc2)[C@H](c2ccccc2)S1(=O)=O,·,·,-12%,?
CN1CC(=O)N(C2CCCC2)Cc2c(NCc3ccc4c(c3)OCO4)ncnc21,·,·,-29%,?
O=C(C1CCCN1C(=O)Cc1ccc(F)cc1)N1CCC(N2CCOCC2=O)CC1 (stereo unspecified),·,·,-18%,-1%
COCCNC(=O)c1nc2c(o1)CCN(Cc1ccc(OC)cc1)CC2,-2%[70.6 µM],i,?,?
O=C(NCCC1CCN(C(=O)Nc2ccccc2)CC1)c1cccs1,-2%,i,-3%,-8%
CCOC(=O)N1CCC(NCc2cccnc2Oc2ccccc2C)CC1,2%,i,-5%,-23%
COc1ccccc1-c1cccc(CN2CCCC(C(=O)NCc3cccnc3)C2)c1 (stereo unspecified),·,·,35µM*,?
COc1ccc(Cn2c(C3CCN(C(=O)Cc4ccc(Cl)cc4)CC3)n[nH]c2=O)cc1,-13%,i,35µM*,?
c1cncc(-c2ccnc3nc(CCC4CCCC4)nn23)c1,5%,i,?,?
CC(C)c1nc2c(c(-c3ccc(Cl)cc3)n1)CCN(Cc1ccc(C#N)cc1)CC2,·,·,?,40µM*
SMILES,NPR1 antag,FLuc inh,NIH3T3 tox,HEK293 tox
CCc1nn(-c2ccc(F)cc2)c(Oc2ccccc2)c1CCC(=O)NCC1CCCO1 (stereo unspecified),?,i,32µM*,40µM*
COc1ccc(Nc2ccnc(N3CCC(NC(=O)c4ccccc4)CC3)n2)cc1,·,·,?,35µM*
CCCNC(=O)c1coc(COc2ccc3c(c2)C(c2ccc(F)cc2)N(C(=O)C(C)C)CC3)n1 (stereo unspecified),-12%,i,22µM*,?
Cc1nc2c(c(N3CCC(O)(CN4CCCC4)CC3)n1)CCNCC2,2%,i,2%,i
Cc1cc(C)n(CC(=O)N2CCN3CCS(=O)(=O)N(C4CC4)C(=O)C3C2)n1 (stereo unspecified),·,·,-2%,-19%
O=C(Cc1c[nH]c2ccccc12)N1CCCN(c2cc(-c3ccc(Cl)cc3)[nH]n2)CC1,?,i,35µM*,45µM*
COc1ccccc1CNC(=O)C1CCCN1Cc1ccc(-c2cc(C)cc(C)c2)cc1 (stereo unspecified),·,·,40µM*,40µM*
CC(C)(CC(=O)O)CC(=O)N1Cc2[nH]cnc2C[C@H]1c1nc(-c2ccc3ccccc3c2)no1,0%,i,i,i
CCc1cccc2c(C(CC(=O)N3CCCC3)c3ccc(Cl)c(Cl)c3)c[nH]c12 (stereo unspecified),5%,i,?,40µM*
Cc1ccccc1NCc1nc2c(n1Cc1ccccc1)C(=O)N(C)CCN2,-22%[70.6 µM],i,-13%[138 µM],?
O=C(NC1CCN(c2cc(-c3ccccc3)[nH]n2)CC1)c1cccc(Cl)c1,0%,i,?,28µM*
CN1CCCCC12Cc1ccccc1CN(C(=O)c1ccccc1)C2 (stereo unspecified),·,·,-22%,?
O=[N+]([O-])c1ccccc1CN1C[C@H](O)C[C@H]1c1nc(Cc2ccc(F)cc2Cl)no1,1%[70.6 µM],?,?,112µM*
O=C(Cc1c[nH]c2ncc(-c3ccc(Oc4ccccc4)cc3)cc12)NCc1cccnc1,?,i,?,40µM*
O=C(NCCc1cccc(F)c1)C1CN(C2CCCCC2)C(=O)N1 (stereo unspecified),·,·,-12%[138 µM],-11%[172 µM]
O=C(N[C@H]1CCN2C(=O)c3ccccc3NC(=O)[C@H]12)c1cnccn1,7%[70.6 µM],i,2%[138 µM],2%[172 µM]
O=C(NC[C@H]1O[C@@H](CO)[C@@H](O)[C@H]1N1CCN(c2ccccn2)CC1)Nc1ccc(F)cc1F,6%,i,?,-23%
CCCCCC(=O)Nc1nc2c(s1)C[C@@H]1[C@](C)(CO)[C@H](O)CC[C@@]1(C)[C@@H]2CC(=O)N(C)Cc1ccccc1,-11%,i,50µM*,28µM*
COc1cccc(C(=O)NCCNC(=O)c2cccc(-c3cc(F)ccc3OC)c2)c1,·,·,45µM*,?
Cn1nccc1C(=O)N1CCC2(CC1)OC(=O)N(Cc1ccccc1)C2(C)c1ccccc1 (stereo unspecified),3%,i,?,3%
CO[C@H]1C(=O)N(C2CCN(Cc3cccc(C)c3)CC2)[C@H]1c1ccncc1,·,·,-24%,-6%
COc1ccc(-c2cc(N3CCCN(C(=O)c4ccc(C(C)(C)C)cc4)CC3)n[nH]2)cc1,-1%,i,?,40µM*
CCN(CC)C(=O)C[C@@H]1CCNC[C@@H]1Cc1cc(CC2CCCCC2)on1,3%[70.6 µM],i,25µM*,71µM*
CN(C)C(=O)NCCNC(=O)c1ccc(-c2cccc(C(F)(F)F)c2)cc1,·,·,?,28µM*
Fc1ccc2c(c1)nc1n2[C@@H](CNCc2ccccn2)COC1,-8%[70.6 µM],i,?,?
COc1cccc(CNC(=O)C2CCN(C(=O)c3ncn4c3COC(c3ccccc3)C4)CC2)c1 (stereo unspecified),1%,22µM*,i,8%
Cc1cccc(CN2CCCC3(CCN(C(=O)CCc4ccccc4C)C3)C2)c1 (stereo unspecified),2%,i,?,89µM*
COc1ccc(OC)c(CN2CCc3ncc(C(=O)Nc4ccccc4)n3CC2)c1,-8%[70.6 µM],i,?,112µM*
